# According to PubChem BioAssay AID485364 (National Center for Advancing Translational Sciences (NCATS), 2010):
# Screen size: about 360,000 compounds; about 11,000 (3.1%) were called active. Where a call stands in place of a potency, no number is given. Inconclusive results (about 4%) are left out. Calls follow the shape of the dose curve; as a rule, active = well fitted inhibition curve with a large enough effect; inconclusive = small, poorly fitted or top-dose-only effect; inactive = no such curve, though single readings can be large or run the other way. The sample as a whole holds a higher share of actives than the screen did.
# Biological target: Schistosoma mansoni thioredoxin glutathione reductase (TGR) (UniProt Q962Y6)
# Test: qHTS Assay for the Inhibitors of Schistosoma Mansoni Peroxiredoxins; also: nearly all actives have a fitted effect of over 60% in size
# Settings: purified TGR, DTNB reduction, TNB absorbance 405 nm; series mostly up to 114 µM
# Excerpt: Schistosomiasis is a major neglected tropical disease that currently affects over 200 million. It is caused by different species of flatworms, such as Schistosoma mansoni. Over the last century, drugs to treat the disease have evolved from potassium antimonyl tartrate, artemisinin, oxamniquine, to praziquantel, with praziquantel remaining the universally-used single drug of choice over the past three decades. However, transmission rates have changed little with praziquantel, and there is evidence for the development of drug resistant parasites. Because there is currently no suitable alternative therapy available, there is an urgent need to identify new targets and drugs for schistosomiasis treatment. Thioredoxin glutathione reductase (TGR), one uniquely positioned S. mansoni enzyme, has been identified as a major component of the worms' distinct and compressed antioxidant "firewall". TGR is a multifunctional enzyme that catalyzes the interconversion between reduced and oxidized forms of both glutathione (GSH) and thioredoxins, thus making it an attractive new antiparasitic target. Recently, a quantitative high-throughput screen of the NIH Molecular Libraries Small Molecule Repository (MLSMR, ~71K at the time of the screen in 2007) was performed using an assay that targeted both TGR and peroxiredoxin2 (Prx2, an H2O2-reducing enzymatic component of the S. mansoni redox "firewall") by following the decrease of NADPH fluorescence. […] Additional mechanistic link between exogenous NO donation and parasitic injury for the oxadiazole-2-oxide class of compounds was also expanded and better defined. Although the screen addressed both TGR and Prx2, the assay required post-screen target deconvolution for further characterization of the actives. In addition, the fluorescence assay was also subject to fluorescence interference from compound library members. We have developed a 1536-well-based kinetic HTS assay to address TGR alone. The assay followed the reduction of 5, 5'-dithiobis (2-nitrobenzoic acid) (DTNB) (Ellman's reagent) by NADPH and measured the increase in absorbance at 412 nm of the reaction product, TNB. […] This assay format can be used to screen the current MLSMR collection (with >300K compounds available) to find novel TGR inhibitors. Furoxan is a good choice to serve as a positive control in the primary HTS assay.
# Three microliters of reagents (100 uM NADPH and 20 nM TGR or 100 uM NADPH as no-enzyme control) were dispensed into 1,536-well black clear-bottomed plates. Compounds (23 nL) were transferred via Kalypsys pin tool equipped with 1536-pin array (10 nL slotted pins, V&P Scientific, San Diego, CA). The plates were then be incubated for 15 min at room temperature, and 1 uL aliquot of 500 uM NADPH were added, immediately followed by a 1 uL aliquot of 15 mM DTNB to start the reaction. The plate was transferred to a ViewLux high-throughput CCD imager (Perkin-Elmer, Wellesley, MA) where kinetic measurements of the TNB absorbance were acquired using a 405 excitation filter. Throughout the screen, reagent bottles and all liquid lines were made light-tight to minimize reagent degradation. All screening operations were performed on a fully integrated robotic system (Kalypsys, San Diego, CA) containing one RX-130 and two RX-90 anthropomorphic robotic arms (Staubli, Duncan, SC). Library plates were screened starting from the lowest and proceeding to the highest concentration, and a "double-dipping" step of the highest concentration was required to access higher concentrations of compounds. Vehicle-only plates, with DMSO being pin-transferred to the entire column 5-48 compound area, were inserted uniformly at the beginning and the end of each library in order to monitor for and record any shifts in the background, which can be affected by reagent dispensers or loss in enzyme activity overtime. […]
# Potency is read from the fitted curve at half-maximal effect.
row,SMILES,Potency
1,COc1cc2c(cc1OC)CC1(CCCCC1)N=C2,inactive
2,O=C(NN1C(=O)C2C3C=CC(C4CC34)C2C1=O)c1ccc(Cl)cc1 (configuration not stated),inactive
3,COc1ccc(OC)c(CNC(=O)CN2C(=O)CCn3nc(-c4cn(C)c5ccccc45)cc32)c1,inactive
4,O=C(c1cccc([N+](=O)[O-])c1)N1CCN(C(=O)c2ccco2)CC1,inactive
5,CC(C)c1nc(CNC(=O)CC2C(=O)NCCN2Cc2ccoc2)cs1 (configuration not stated),35.5 µM (active)
6,Cc1ccc(C(=O)C(=S)N2CCOCC2)cc1,inactive
7,Cc1ccc2oc(=O)c3cnn(CC(=O)NCc4ccccc4Cl)c3c2c1,inactive
8,CCOC(=O)c1c(C(C#N)C#N)cc(C)nc1C,inactive
9,CN(C)Cc1c(C#N)c2ccccc2n1C,inactive
10,Cc1cccc(NC(=O)CSc2ncc(-c3ccccc3)[nH]2)c1C,inactive
11,O=C(CSc1nccn1-c1ccc(F)cc1)Nc1cccc2ccccc12,inactive
12,COc1ccc(CCNC(=O)C(Sc2ccccn2)c2ccccc2)cc1OC (configuration not stated),inactive
13,O=C(COc1ccccc1Cl)N1N=C(c2cccs2)CC1c1ccco1 (configuration not stated),35.5 µM (active)
14,NC(=O)c1c(Nc2nc3c(F)cccc3s2)sc2c1CCCC2,39.8 µM (active)
15,CC(=O)Oc1cc2c(C(=O)NCCN3CCOCC3)c(C)oc2c2ccccc12,25.1 µM (active)
16,CCCN(CCC)CCNC(=O)Cn1cnc2sc(C)c(S(=O)(=O)N3CCC(C)CC3)c2c1=O,inactive
17,O=C(COc1ccc(Cl)cc1)Nc1ccc2c(c1)OCO2,inactive
18,Cc1nc2nc(SCC(=O)NCc3ccco3)nn2c(C)c1Cc1ccccc1,20 µM (active)
19,O=C(NCc1ccccn1)c1ccc2nc(-c3ccco3)c(-c3ccco3)nc2c1,0.891 µM (active)
20,Cn1c(=O)n(Cc2c(F)cccc2Cl)c(=O)c2c1nc1n2CCN1c1ccc(F)cc1,inactive
21,Cc1ccc(-c2nc(CS(=O)CC(=O)N3CCN(c4ncccn4)CC3)c(C)o2)cc1 (configuration not stated),7.08 µM (active)

row,SMILES,Potency
1,O=C1NC(=O)N(Cc2ccco2)C(=O)/C1=C\c1cccn1CCOc1ccccc1,11.2 µM (active)
2,O=c1[nH]c(CSc2ncc(-c3ccc(F)cc3)n2Cc2ccco2)nc2ccccc12,inactive
3,Fc1cccc(Cl)c1CSc1ccc(-c2ccco2)nn1,17.8 µM (active)
4,COc1ccc(/C=C2/SC(=O)N(CCCCCC(=O)Nc3ccccc3C(=O)O)C2=S)cc1,inactive
5,CCOc1cccc(CC(=O)N2CCc3c([nH]c4ccccc34)C2c2ccc(F)cc2)c1OCC (configuration not stated),inactive
6,Cc1ccc(C)c(NC(=O)Cn2ccn(-c3ccc(F)cc3)c(=O)c2=O)c1,inactive
7,CCc1cccc(NC(=O)c2cc(-c3ccccc3)n[nH]2)c1,inactive
8,O=C(NCc1ccco1)C(=O)c1cn(CC(=O)N2CCCCCC2)c2ccccc12,31.6 µM (active)
9,Cc1c(-c2ccccc2)cn2c1-c1ccc(C)n1CC2,35.5 µM (active)
10,COc1ccccc1C(=O)Nn1cnnc1,inactive
11,C=CCn1c(SCc2ccc(C(=O)NCCO)cc2)nc2ccccc2c1=O,inactive
12,COc1ccccc1CNC(=O)CCCN1C(=O)NC2(CCCC2)C1=O,inactive
13,CCOC(=O)c1oc2c(CN3CCN(CCO)CC3)c(O)c(CC)cc2c(=O)c1-c1nc2ccccc2s1,inactive
14,COc1ccccc1CNC(=O)c1ccc(CS(=O)c2ccccc2Cl)o1 (configuration not stated),inactive
15,C=CCC1(CC=C)CCCN1C(=O)CC1C(=O)NCCN1Cc1ccccc1OC (configuration not stated),inactive
16,CCOC(=O)c1c(C)oc2ccc(N(C(=O)c3ccncc3)S(=O)(=O)c3ccc(CC)cc3)cc12,inactive
17,COc1ccc(/C=C(\C#N)C(=O)OCC(=O)N(C)C2CCS(=O)(=O)C2)cc1 (configuration not stated),inactive
18,Cc1csc2nc(COC(=O)c3ccc(NC(=O)COc4ccccc4F)cc3)cc(=O)n12,inactive
19,COc1ccccc1CCNC(=O)c1cccn1-c1nnc(N2CCCCC2)s1,inactive
20,O=C(Nc1ccccc1N1CCCC1)c1ccc2ccccc2c1,inactive
21,COc1ccc(CCNC(=O)c2c3c(nc4ccccc24)C(=O)N(C2CCCCC2)C3)cc1OC,inactive

row,SMILES,Potency
1,COc1ccc(C(=O)N2CCC(c3nc4ccccc4o3)CC2)cc1,inactive
2,CN(C)CCOC(=O)C(c1ccccc1)C1(O)CCCC1 (configuration not stated),inactive
3,CCOc1cc2[nH]c(=O)n(Cc3ccc(C(=O)NCCN(CC)CC)cc3)c(=O)c2cc1OCC,inactive
4,COc1ccc(-c2c3c(=O)n(C)c(=O)n(C)c3c3c(C)nc4ccccc4n23)cc1,inactive
5,Cc1cc(C)cc(NC(=S)NCCCN2CCOCC2)c1,inactive
6,Cc1ccc(NC(=O)CN2c3ccccc3S(=O)(=O)c3ccccc32)cc1F,inactive
7,CC1=C(C(N)=O)C(c2ccc3c(c2)OCO3)n2nc(-c3cccc(C)c3)nc2N1 (configuration not stated),0.251 µM (active)
8,CCCCc1ccc(NC(=S)NCCCN2CCOCC2)cc1,50.1 µM (active)
9,CCS(=O)(=O)Nc1ccc(C2=NN(C(C)=O)C(c3cccs3)C2)cc1 (configuration not stated),inactive
10,C[C@@H]1NC(=O)c2cc([N+](=O)[O-])cc(F)c2NCCC[C@@H](C(N)=O)NC(=O)[C@H](CC(N)=O)NC1=O,inactive
11,CCN1C(=O)c2ccccc2Sc2ccc(NC(=O)Cc3ccc(OC)cc3)cc21,inactive
12,COc1ccc(C(=O)c2oc3ccc(Br)cc3c2NC(C)=O)cc1,inactive
13,CC(=O)Nc1ccc(NS(=O)(=O)c2ccc3c(c2)NC(=O)CC(=O)N3)cc1,inactive
14,O=C(CN1CCN(c2ccc(Cl)cc2)CC1)c1ccccc1,17.8 µM (active)
15,COC(=O)CCNc1ccc2c(c1)OCCO2,inactive
16,CCC(=O)CC(c1ccc([N+](=O)[O-])cc1)c1c(O)c2ccccc2oc1=O (configuration not stated),inactive
17,Cc1ccc(NC(=O)CCCn2c(=O)c3cccn3c3ccccc32)cc1Cl,inactive
18,CCc1ccc(NC(=O)CN2C(=O)CCSc3ccc(S(=O)(=O)N4CCCC4)cc32)cc1,inactive
19,Cc1cccc(NC(=O)c2nnn(CC(=O)Nc3ccc(C(C)C)cc3)c2N)c1C,inactive
20,COc1cc(C2c3c(oc4ccccc4c3=O)C(=O)N2c2nc(C)c(C)s2)ccc1O (configuration not stated),inactive
